Bioassay records from PubChem.
Cav32 inh: inhibitors of human Cav3.2 T-type calcium channel | O95180 | AID 449739 | B-score at 10 µM | hit rate 4% among 100,000 | Cav3.2-expressing cells, Fluo-4 calcium fluorescence FDSS; hits give low values;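 active = single-dose well whose peak fluorescence ratio is a statistical outlier from its plate by either plate-standardised score or position-corrected B-score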
PLAP activator: human PLAP activation | P05187 | purified PLAP enzyme, luminescent substrate read-out; hits give high values | activation fold at 20 µM | hit rate 1.2% among 96,000 | AID 696; in the data active = activation fold above about 2
Target sequence (P05187 whole entry, looked up): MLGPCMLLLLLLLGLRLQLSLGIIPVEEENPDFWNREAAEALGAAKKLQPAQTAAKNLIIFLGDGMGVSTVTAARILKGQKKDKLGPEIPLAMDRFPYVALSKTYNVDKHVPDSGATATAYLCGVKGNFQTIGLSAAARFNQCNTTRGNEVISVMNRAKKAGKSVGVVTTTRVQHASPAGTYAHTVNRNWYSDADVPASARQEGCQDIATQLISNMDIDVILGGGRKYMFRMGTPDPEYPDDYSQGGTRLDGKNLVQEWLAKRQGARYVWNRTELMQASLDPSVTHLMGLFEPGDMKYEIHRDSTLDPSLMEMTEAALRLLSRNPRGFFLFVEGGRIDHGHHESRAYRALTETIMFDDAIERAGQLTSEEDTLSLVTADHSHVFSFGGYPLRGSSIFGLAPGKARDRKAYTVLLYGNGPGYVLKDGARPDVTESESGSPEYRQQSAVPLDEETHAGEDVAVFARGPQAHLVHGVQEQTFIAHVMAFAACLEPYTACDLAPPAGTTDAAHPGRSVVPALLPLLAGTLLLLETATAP
M1 agonist: activates the M1 muscarinic receptor; CHO-M1 cells, Fluo-4 calcium fluorescence, agonist mode; hits give high values; B-score at 10 µM; hit rate 3% among 64,000; AID 626;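 active = fluorescence rise, raw or as B-score row- and column-corrected plate score, outside the 99.7% band of its plate's samples, either direction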
M1 antag: blocks the rat M1 muscarinic receptor response to acetylcholine; hit rate 3.4% among 64,000; B-score at 10 µM; CHO-M1 cells, Fluo-4 calcium, ACh EC80 antagonist mode; hits give low values;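 active = calcium fluorescence response, raw or row-and-column corrected B-score, differing from the plate sample mean either way at a set confidence level, mostly lower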
Starred values were filed as active, the others as inactive; · = not tested or not shown. An excerpt weighted towards active compounds, which were near 7.6% of everything screened.

SMILES	Cav32 inh	PLAP activator	M1 agonist	M1 antag
COc1ccc(CNc2nc3ccccc3n2Cc2ccccc2)cc1OC	-5.42*	1.4	·	·
O=C(Nc1nc(-c2cccs2)cs1)c1ccc(S(=O)(=O)N2CCCCC2)cc1	-6.09*	1.1	0.104	-0.562
CC(=O)N1CCC(=NNS(=O)(=O)c2cccc([N+](=O)[O-])c2)CC1	0.284	1	·	·
CCNC(=O)C1CC(=O)OC12CCCCC2 (centres undefined)	0.61	0.9	·	·
Cc1c(Cl)cccc1-n1c(SCC(=O)NCc2ccccc2Cl)nnc1-c1ccncc1	-3.85	1.4	·	·
CC[C@@H]1CC=C[C@H]2[C@H]1C(=O)N(Cc1ccccc1)[C@H]2c1ccc(OC)c(Cl)c1	-0.71	·	·	·
O=C(CN1CCN(S(=O)(=O)c2ccc(Cl)cc2)CC1)NC(=O)NC1CCCCC1	-2.38	2*	·	·
COc1cccc(-n2c(SCC#N)nnc2-c2cnccn2)c1	0.476	0.9	0.0417	0.609
Nc1ncnc2nc(SCc3ccccc3)[nH]c12	0.071	2*	0.407	1.06
CCCC(=O)c1ccc(N2CCOCC2)c(F)c1	-0.484	2.1*	0.0413	-0.132
COc1ccccc1CNC(=O)C[n+]1ccccc1	-0.0116	0.7	·	·
O=C(O)Cn1c(CC(=O)N2CCCC2)nc2ccccc21	-1.13	0.9	-0.323	-0.0212
O=C(CN(Cc1ccccc1F)C(=O)Cn1nnc(-c2cccs2)n1)NC1CCCCC1	-6.31*	1.1	·	·
CC(C)C(NS(=O)(=O)c1cccc2nsnc12)C(=O)Nc1nc2ccc(Cl)cc2s1 (centres undefined)	·	0.9	·	·
CCOc1ccc(NC(=O)NCCCn2c(C)nc3cc(C)c(C)cc32)cc1	-0.699	2.2*	·	·
CN1CCN(C(=O)C2CC(c3c(F)cccc3Cl)=NO2)CC1 (centres undefined)	0.286	1	0.553	0.0716
O=S(=O)(NCCSc1ccccc1)c1ccc(F)cc1	-5.73*	0.8	0.068	-1.04
CCCCOc1ccc(CNC(=O)NS(=O)(=O)c2ccc(OCC)cc2)cc1	-7.45*	1.5	·	·
COc1ccc(O)c(C(=O)c2cc(C#N)c(=O)n(-c3c(C)n(C)n(-c4ccccc4)c3=O)c2)c1	-0.604	1	5.84*	-0.736
CC(/C=N\Nc1nnc2c(n1)[nH]c1c(C)cccc12)=C\c1ccco1	-1.29	0.6	·	·
CC(=O)c1ccc(Oc2ncnc3sccc23)c(CN2CCOCC2)c1	1.58	·	-2.85*	0.0286
COc1ccc(Cc2nc(-c3ccc(Cl)cc3)no2)cc1	-0.326	2*	0	0.892
Cc1cccc(CC(Cc2nc3ccccc3[nH]2)c2nc3ccccc3[nH]2)c1 (centres undefined)	-7.09*	·	·	·
CC1Cc2ccccc2N1C(=O)Cn1cc([N+](=O)[O-])cn1 (centres undefined)	0.0287	0.9	·	·
CCOC(=O)C1C(=O)NC(N2CCCCC2)=NC1c1ccco1 (centres undefined)	-0.146	1	2	-0.152
SMILES	Cav32 inh	PLAP activator	M1 agonist	M1 antag
COc1ccc(CCn2nnc(-c3ccc(NC(C)=O)c(Cl)c3)n2)cc1	0.111	·	·	·
COC(=O)C1=C(C)NC2=C(C(=O)CC(C)(C)C2)C1c1cccc(C)n1 (centres undefined)	1.25	1.1	-0.976	-0.427
CC(=O)Oc1cc2oc(=O)c3c(c2cc1Cl)CCC3	0.717	1.1	-1.4	-0.569
CCCCc1ccc(CC2S/C(=C(\C#N)C(=O)N3CCOCC3)N(c3ccccc3)C2=O)cc1 (centres undefined)	-3.89*	1.6	·	·
C=CCOC(=O)/C(=C\c1ccc(OC)cc1)NC(=O)c1ccco1	·	1	·	·
O=S(=O)(c1ccc2ccccc2c1)N(CC(O)COCc1ccco1)c1ccccc1 (centres undefined)	-5.13*	1.1	·	·
COc1ccc(-n2c(Cc3cccs3)nnc2SCC(=O)Nc2ccc3c(c2)OCCO3)cc1	-6.78*	1.5	0.72	0.274
CCCOc1ccccc1Cn1c(=O)oc2ccc(C)cc21	-5.58*	0.5	0.322	0.526
O=C(Cc1ccccc1)NCCSCc1ccc(Cl)cc1	-4.37*	0.8	·	·
CC(=O)Nc1nc2n(n1)C(c1ccc(Cl)cc1)C=C(C)N2 (centres undefined)	0.634	1.6	1.06	1.95*
CCc1ccc(N/C(SCc2ccccc2C)=C(/C#N)C(=O)NCc2ccco2)cc1	-5.42*	1.2	·	·
COc1ccc(CCNC(=O)CSc2cn(Cc3ccccc3)c3ccccc23)cc1OC	0.0137	·	·	·
O=C(CCSc1ccc(Cl)cc1)N1CCCCCC1	-2.57	1.2	·	·
CCCCCC/C(=N/O)c1ccccn1	-2.86	1.2	-0.00506	0.0967
CSc1cccc(NC(=O)/C=C/c2ccc(Cl)cc2)c1	-1.45	0.8	·	·
CCN(CC)C(=O)CSc1nc(-c2cccs2)cc(-c2cccs2)c1C#N	-5.99*	·	·	·
Cc1cccc(C)c1NC(=O)C(c1ccccc1)N1CCC1=O (centres undefined)	0.577	1.2	·	·
CCCCCC/C(=N\NS(C)(=O)=O)c1ccccc1	-4.88*	1.3	·	·
CCOC(=O)Cn1c(=NC(=O)CSC(C)=O)sc2cc(OC)ccc21	-10.1*	1.2	-0.997	0
CC(=O)Nc1ccc(Oc2ncccn2)c(Cl)c1	0.144	0.9	·	·
COCCCNC(=O)C(C#N)c1nc2ccccc2nc1N1CCN(Cc2ccccc2)CC1 (centres undefined)	-8.99*	1.2	2.83	-0.0211
Cn1c(-c2ccc3c(c2)OCO3)cnc1NC(=O)CCC(=O)NCCc1ccccc1	-1.96	1.4	-0.172	0.556
Cc1nn(-c2ccccc2)c(C)c1C(=O)OCC(=O)Nc1ccc2c(c1)OCO2	-1.14	1.2	-0.168	0.428
Cc1ccccc1OC(=O)n1c(=S)oc2cc(Cl)ccc21	-0.794	1.1	·	·
Cc1ccc2cc(CN(CC3CCCO3)S(=O)(=O)c3c(C)ccc4nsnc34)c(=O)[nH]c2c1 (centres undefined)	1	1	-0.733	-0.168
SMILES	Cav32 inh	PLAP activator	M1 agonist	M1 antag
C=CCOC(=O)C(C#N)c1nc2ccccc2nc1N1CCN(Cc2ccccc2)CC1 (centres undefined)	0.0113	1.5	-0.195	-0.384
O=S(=O)(Nc1ccc2c(c1)CCC2)c1cccs1	-5.58*	1	0.246	-0.903
CC(C)c1ccc(NC(=O)C(c2ccc3c(c2)OCO3)N2CCCCC2)cc1 (centres undefined)	-2.52	1.6	·	·
NS(=O)(=O)c1ccc(CCNC(=O)c2ccc(S(=O)(=O)N3CCCCC3)cc2)cc1	-0.0534	2*	·	·
COc1ccc(-n2c(Cc3cccn3C)nnc2SCC(=O)Nc2ccc(C(C)=O)cc2)cc1	-8.37*	1.7	-0.328	1.54
Cn1c(CSc2nc3ccccc3s2)nc2ccccc21	-4.74*	1.2	-0.63	-0.12
CCCc1cc(=O)oc2cc3oc(C)c(C)c3cc12	·	0.9	0.445	-0.383
O=C1N(c2ccccc2)C2CS(=O)(=O)CC2N1c1ccc(Br)cc1 (centres undefined)	-2.4*	0.8	-0.449	0.0939
O=S(=O)(Nc1ncnc2c1oc1ccccc12)c1ccc(Cl)s1	-2.02	1.1	-0.459	0.0225
